Peg3 promoter: Peg3 promoter-driven luciferase inhibitors, primary screen, cell-based, HeLa, luciferase luminescence; HeLa PEG-Prom luciferase reporter, overnight; AID 588405, 2011; inhibition, % at 20 µM; 360,000 tested, 1.7% active;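 active = inhibition of at least 50% at 20 µM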
TWEAK-Fn14 inh: inhibitors of TWEAK-Fn14 signaling, primary screen, luciferase reporter cells, uHTS; TWEAK-stimulated Fn14 reporter cells, luciferase luminescence, 8 h; 360,000 tested, 2% active; AID 1159606, 2016; inhibition, % at 10 µM; in the data active = inhibition above about 50%
LMP1 NFkB inh: EBV LMP1-driven NF-kappaB luciferase reporter inhibitors, primary screen, cell-based, luminescence, single point; LMP1-induced NF-kappaB luciferase reporter cells; 350,000 tested, 0.69% active; inhibition, % at 12.5 µM; AID 504558, 2011; in the data active = inhibition above about 41%; inconclusive = no clear call, values can overlap the other calls
Shn3 3UTR inh: reduction of Shn3 3'UTR firefly luciferase signal, primary screen, Schnurri-3 inhibitor project, cell-based, Clone20 osteoblasts, set 2 | Clone20 osteoblast Shn3 3'UTR firefly luciferase, 24 h | inhibition, % at 12.5 µM | 360,000 tested, 0.52% active;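 active = mean inhibition of at least 75% with every replicate also reaching 75%; inconclusive = mean inhibition at least 75% but some replicate below; inactive = mean inhibition below 75%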
TROY signal inh: inhibitors of TROY-driven NF-kB signaling, primary screen, Q293 LMP1-TROYcd cells, NF-kB luciferase, uHTS; inhibition, % at 10 µM; AID 1347056, 2019; Q293 LMP1-TROYcd NF-kB luciferase reporter, 4 h; 360,000 tested, 0.98% active;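 active = compounds whose plate-normalised and pattern-corrected inhibition of the luciferase reporter signal at the single screening dose is 50% or more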
MITF TRPM1 inh: inhibitors of MITF-dependent TRPM1 promoter reporter, primary screen, cell-based, SK-MEL-5, single point, luciferase; SK-MEL-5 TRPM1 promoter luciferase, 24 h; inhibition, % at 12.5 µM; 330,000 tested, 0.83% active; AID 488899, 2010;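 active = mean inhibition across replicates of 60% or more, whatever share of single replicates reaches that level; inconclusive = some that reach 60%, reason not given; inactive = mean inhibition across replicates below 60%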
Hits are given with their value; n = inactive; u = inconclusive; x = no result given. This is a sample that favours compounds with a hit; in the whole collection about 4.1% have one here.

SMILES | Peg3 promoter | TWEAK-Fn14 inh | LMP1 NFkB inh | Shn3 3UTR inh | TROY signal inh | MITF TRPM1 inh
CCOc1ccc(-c2c(C#N)c(N)nc3sc(C(=O)c4ccccc4)c(N)c23)cc1 | n | 76 | n | n | 89 | n
COc1ccc(C(=O)/C=C/C(=O)N(CC(=O)NC2CCCCC2)Cc2ccccc2OC)c(O)c1 | 103.9 | 91.2 | n | n | 91.0 | 102.7
O=C(Nc1ccc(Br)cc1)C1CCN(c2cnccn2)CC1 | n | n | n | n | n | n
COC(=O)c1sccc1NC(=O)c1c(F)c(F)c(F)c(F)c1F | 67 | n | x | n | n | x
CN(C)CCCn1c(N)c(C#N)c2nc3ccccc3nc21 | n | 55.2 | n | n | n | n
Cc1cc(C(=O)NN=C2CCCCCC2)c(C)o1 | n | n | n | n | n | n
Cc1cc(=O)[nH]c(N/N=C/c2ccco2)n1 | n | n | n | n | n | n
O=C(Nc1cccc(Cl)c1)NC1CCS(=O)(=O)C1 (stereo not drawn) | n | n | n | n | n | n
CN(C)c1ccc(C(=S)N2CCN(S(=O)(=O)c3ccccc3)CC2)cc1 | n | n | n | n | n | n
Fc1ccccc1C1CC(c2ccco2)=Nc2ccccc2S1 (stereo not drawn) | n | 53 | n | n | n | n
O=C(Nc1ccc(Cl)cc1)C1CCN(C(=O)c2cccs2)CC1 | n | n | n | n | n | n
Cc1ccc(C(=O)NCCc2ccccc2)cc1 | n | 97 | 57 | n | 67 | n
CC(C)c1c(C(=O)N/N=C/c2cccc(OCc3ccc(F)cc3)c2)nnn1-c1nonc1N | n | n | n | n | 53 | n
CCc1cc2c(=O)c(-c3ccc4c(c3)OCCO4)coc2c(CN2CCCCC2C)c1O (stereo not drawn) | n | n | n | n | 72 | n
CCCn1cnc2cc(NCc3ccc(Br)cc3)ccc21 | n | n | n | n | n | n
CCc1ccc(NC(=O)Cn2cnc3c(=O)n(C)c(=O)n(C)c32)cc1 | n | n | n | n | n | n
Cc1ccc(C)c(N2CCN(C(=O)c3ccc4nc(-c5ccco5)c(-c5ccco5)nc4c3)CC2)c1 | n | n | n | n | n | n
COc1ccc2cc(C#N)c(N3CCN(C(=O)c4ccccc4C)CC3)nc2c1 | n | n | n | n | n | n
CC(C)c1cccc(-c2ccc3c(c2)S(=O)(=O)c2cccc(C(=O)NCc4ccccc4)c2C3=O)c1 | n | n | n | n | n | n
Cc1ccc(-c2nc(C(=O)NCC3CCCO3)cc3c2[nH]c2ccccc23)cc1 (stereo not drawn) | 68.1 | 53.1 | n | n | n | n
Oc1ccccc1/C=N/NC(=S)NCCc1ccccc1 | n | 93 | n | n | n | n
Cc1ccc(N2CCN(C3=NC(=O)/C(=C\c4cn[nH]c4-c4ccccc4)S3)CC2)cc1 | n | n | 68.6 | n | n | n
CCN(CC)c1ccc(/C=N/NC(=O)c2nnn(-c3nonc3N)c2C(C)C)c(O)c1 | 53 | n | 64 | 92 | n | 68
CS(=O)(=O)c1ncc(Cl)c(C(=O)Nc2ccc3ccccc3c2)n1 | 106.4 | 81.8 | n | 95.7 | 64.9 | 103.7
Cc1ccc(CNC(=O)c2cc3c(C)nc4ccccc4c3o2)cc1 | n | 61 | n | n | n | n
SMILES | Peg3 promoter | TWEAK-Fn14 inh | LMP1 NFkB inh | Shn3 3UTR inh | TROY signal inh | MITF TRPM1 inh
C/C(=N\NC(=O)Cc1ccc(Cl)cc1)c1cccc(NC(=O)c2cccnc2)c1 | n | n | n | n | n | n
CCCCN1C(N)=NC[C@@H]1CCCCN | n | n | n | n | n | n
O=C(NCc1cc(C(F)(F)F)ccc1Cl)c1cccc2c1C(=O)c1ccc(N3CCCCC3)cc1S2(=O)=O | n | n | n | n | n | n
CCN(Cc1ccc(OC)c(F)c1)C(=O)C1CCCO1 (stereo not drawn) | n | n | n | n | n | n
CCC(C)(C)c1ccc(OCCCC[n+]2cccc(C)c2)c(C(C)(C)CC)c1 | 101 | 77 | n | 88 | n | 98
Cc1ccc(C)c(OCc2cc(C(=O)N3CCOCC3)no2)c1 | n | n | n | n | n | n
Cc1ccccc1Cn1ccc(NC(=O)c2nn(C)cc2[N+](=O)[O-])n1 | n | 87 | n | n | 78 | n
Cc1ccc(CC(=O)O/N=C(\N)c2ccccn2)cc1 | n | n | n | n | n | n
CCCn1nc(C(=O)Nc2cccc(S(=O)(=O)N3CCOCC3)c2)c2ccccc2c1=O | n | n | n | n | n | x
O=C(C=Cc1cccc(Cl)c1)c1ccccc1 | 102 | n | n | n | n | n
COc1ccc(CCC(=O)Nc2ccc(-c3noc(-c4ccc(OC)c(OC)c4)n3)cc2)cc1 | n | n | n | n | n | n
O=C(C[C@@H]1C/C=C\CCCC(=O)OC[C@@H]2CCCN2C1=O)N[C@H](CO)Cc1ccccc1 | n | n | n | n | n | n
COC(=O)CCn1nnc(-c2cccs2)n1 | n | n | n | n | n | n
CC(C)CN(C(=O)COc1ccc(Br)cc1C=O)C1CCS(=O)(=O)C1 (stereo not drawn) | n | n | n | n | n | n
CCOC(=O)C1CCCN(C2=NC(=O)/C(=C/c3ccc(N(C)C)cc3)S2)C1 (stereo not drawn) | n | n | n | n | n | n
CC1=NN(C(N)=S)C(=O)C1N=Nc1cccc(C(=O)O)c1 (stereo not drawn) | n | n | 49 | n | n | n
COc1cc(CNC(=O)Nc2nc(C(N)CCc3ccccc3)cs2)cc(OC)c1OC (stereo not drawn) | n | n | x | n | n | x
CCN(C(=O)C1CC1)C1CCS(=O)(=O)C1 (stereo not drawn) | n | n | n | n | 66.5 | n
Cc1c(C(=O)Nc2ccc(F)cc2)oc2ccc(S(=O)(=O)N3CC(C)CC(C)C3)cc12 (stereo not drawn) | n | 54.0 | n | n | n | n
COc1ccc(COC(=O)c2cccc(S(=O)(=O)N3CCCC3)c2)cc1F | n | n | n | n | n | n
CCOC(=O)Oc1c(OC)cc(C(=O)O[C@@H]2C[C@@H]3CN4CCc5c([nH]c6cc(OC)ccc56)[C@H]4C[C@@H]3[C@H](C(=O)OC)[C@H]2OC)cc1OC | n | n | 46 | 93 | n | n
